The values below come from the supplement of paper PMC9446081.

Each structure is given as a SMILES string. Screen size: about 39,000 compounds; about 220 (0.56%) showed activity. Only a selection was taken, and actives are over-represented in it overall.
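Also: Wild-type cells incubated without shaking, value is the mean of two biological replicates.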

The subject of the assay is Escherichia coli K-12 BW25113. As to the kind of experiment: relative growth (OD600 normalised to plate interquartile mean) (fraction); higher = less growth inhibition, active = 0.2 or less. Conditions: 50 µM; LB; incubation time: overnight (16-24 h).
In the case of `Cc1noc(C)c1S(=O)(=O)Nc1cccc2c1O[C@H](CN(C)S(=O)(=O)c1cccs1)[C@H](C)CN([C@@H](C)CO)C2=O`, the relative growth is 1 (inactive).
The result for `CC1(C)S[C@H]2[C@@H](NC(=O)[C@@H](NC(=O)N3CCN(S(C)(=O)=O)C3=O)c3ccccc3)C(=O)N2[C@@H]1C(=O)O` reads 0.237 (inactive).
The result for `NCC1OC(OC2C(CO)OC(OC3C(O)C(N)CC(N)C3OC3OC(CO)C(O)C(O)C3N)C2O)C(N)C(O)C1O.O=S(=O)(O)O` (stereo unspecified) reads 0.915 (inactive); that for `O=C1CN(N=Cc2ccc([N+](=O)[O-])o2)C(=O)N1`, 0.0462 (active); that for `C[C@H](CCC(=O)NCCS(=O)(=O)O)[C@H]1CC[C@H]2[C@@H]3[C@H](O)C[C@@H]4C[C@H](O)CC[C@]4(C)[C@H]3C[C@H](O)[C@]12C`, 1.01 (inactive).
For `C[C@@H]1CN([C@@H](C)CO)S(=O)(=O)c2ccc(C#CC3CC3)cc2O[C@@H]1CN(C)C(=O)C1CCCCC1`, the relative growth is 1.01 (inactive).
Next, `CC[C@H]1OC(=O)[C@H](C)[C@@H](O[C@H]2C[C@@](C)(OC)[C@@H](O)[C@H](C)O2)[C@H](C)[C@@H](O[C@@H]2O[C@H](C)C[C@H](N(C)C)[C@H]2O)[C@](C)(O)C[C@@H](C)[C@@H]2N[C@@H](COCCOC)O[C@H]([C@H]2C)[C@]1(C)O`: 0.469 (inactive).
Next, `O=C(CN1CCNCC1)c1ccc(F)cc1`: 1 (inactive); `CS(=O)(=O)c1cc(F)ccc1N`: 0.965 (inactive); `N[C@@H]1[C@H]2CN(c3nc4c(cc3F)c(=O)c(C(=O)O)cn4-c3ccc(F)cc3F)C[C@@H]12`: 0.0389 (active).
Next, `Cc1noc(C)c1NC(=O)Nc1ccc2c(c1)CC(=O)N([C@H](C)CO)C[C@@H](C)[C@H](CN(C)CC1CC1)O2`: 1.02 (inactive); `O=C(C[C@H]1C[C@@H]2c3cc(NS(=O)(=O)c4ccc(F)cc4)ccc3O[C@@H]2[C@@H](CO)O1)NCc1ccccn1`: 1.01 (inactive).
For the compound `C[C@H](CO)N1C[C@H](C)[C@H](CN(C)S(=O)(=O)c2cccs2)Oc2ncc(-c3cccc(F)c3)cc2C1=O`, the relative growth is 0.97 (inactive).
Next, `CN1CCN(c2cc3c(cc2F)c(=O)c(C(=O)O)cn3-c2ccc(F)cc2)CC1.Cl`: 0.0477 (active); `COc1ccc(NC(=O)N(C)C[C@H]2Oc3c(NS(=O)(=O)c4c(C)noc4C)cccc3C(=O)N([C@H](C)CO)C[C@H]2C)cc1`: 0.994 (inactive).
As for `O=C(N/N=C/c1ccc(CO)o1)c1ccccn1`, the relative growth is 1 (inactive).
The result for `C[C@H](CO)N1C[C@H](C)[C@H](CN(C)C(=O)Nc2ccc3c(c2)OCO3)OCCCC[C@H](C)Oc2ccc(NC(=O)Cc3ccccc3)cc2C1=O` reads 0.991 (inactive); that for `CO[C@H]1CN(C)C(=O)c2ccc(NS(C)(=O)=O)cc2OC[C@H](C)N(C(=O)C2CCCCC2)C[C@@H]1C`, 0.962 (inactive); that for `COc1ccc(NC(=O)Nc2ccc3c(c2)C(=O)N([C@@H](C)CO)C[C@H](C)[C@H](CN(C)C(=O)Nc2ccc4c(c2)OCO4)OCCCC[C@@H](C)O3)cc1`, 1.04 (inactive).
Next, `COc1cc(N2CCC3(CC2)CNC(=O)CO3)ncn1`: 0.968 (inactive); `Cc1ccc2c(c1)[C@](C)(O)CCS2`: 1.01 (inactive); `CCCC[P+](CCCC)(CCCC)Cc1ccc(NC(=O)[C@H](Cc2ccc3ccccc3c2)N/C(=N/C2CCCCC2)NC2CCCCC2)cc1`: 0.0326 (active).
Next, `C[C@@H]1CN([C@H](C)CO)C(=O)c2cc(NS(=O)(=O)c3cccs3)ccc2O[C@H]1CN(C)Cc1ccc(-c2ccccc2)cc1`: 0.997 (inactive); `CC(=O)NCC1CN(c2ccc(N3CCOCC3)c(F)c2)C(=O)O1` (stereo unspecified): 0.701 (inactive).
As to `CCC(C)C1NC(=O)C(CCNCS(=O)(=O)[O-])NC(=O)C(NC(=O)C(CCNCS(=O)(=O)[O-])NC(=O)C(NC(=O)C(CCNCS(=O)(=O)[O-])NC(=O)CCCCC(C)C)C(C)O)CCNC(=O)C(C(C)O)NC(=O)C(CCNCS(=O)(=O)[O-])NC(=O)C(CCNCS(=O)(=O)[O-])NC(=O)C(C(C)CC)NC1=O.[Na+].[Na+].[Na+].[Na+].[Na+]` (stereo unspecified), the relative growth was 0.0529 (active).
Next, `CC1COc2c(N3CCN(C)CC3)c(F)cc3c(=O)c(C(=O)O)cn1c23` (stereo unspecified): 0.0447 (active).
Next, `Oc1c(I)cc(I)c2cccnc12`: 1.04 (inactive).
Next, `CC(C)CNC(=O)C[C@H]1NCCNC1=O`: 0.923 (inactive); `C[C@H]1CCCCO[C@@H](CN(C)S(=O)(=O)c2ccc(Cl)cc2)[C@@H](C)CN([C@@H](C)CO)C(=O)c2cc(NC(=O)NC3CCCCC3)ccc2O1`: 1 (inactive).
In the case of `C[C@@H]1CN([C@H](C)CO)C(=O)c2cc(NS(=O)(=O)c3ccccc3)ccc2O[C@@H]1CN(C)CC1CC1`, the relative growth is 1 (inactive).
The result for `CCn1cc(C(=O)O)c(=O)c2cc(F)c(N3CCN(C(=S)Nc4cc(C(F)(F)F)ccc4Cl)CC3)cc21` reads 0.0858 (active); that for `Cc1noc(C)c1NC(=O)N(C)C[C@H]1Oc2ccc(NS(=O)(=O)c3cn(C)cn3)cc2C(=O)N([C@H](C)CO)C[C@H]1C`, 0.989 (inactive); that for `Cc1ccc(S(=O)(=O)N[C@@H]2C=C[C@H](CC(=O)NCCN3CCCCC3)O[C@@H]2CO)cc1`, 1.01 (inactive).
The result for `O=C(O)CCC(=O)N1CC(=O)Nc2ccccc21` reads 0.964 (inactive).
The result for `CO/N=C(\C(=O)N[C@@H]1C(=O)N2C(C(=O)O[C@@H](C)OC(C)=O)=C(COC(N)=O)CS[C@H]12)c1ccco1` reads 1.01 (inactive); that for `C[N+]1(C)C2CCC1CC(OC(=O)C(O)c1ccccc1)C2.[Br-]` (stereo unspecified), 0.924 (inactive); that for `Cc1nnc(SCC2=C(C(=O)O)N3C(=O)[C@@H](NC(=O)Cn4cnnn4)[C@H]3SC2)s1`, 0.0386 (active).
With `Cc1noc(C)c1S(=O)(=O)Nc1ccc2c(c1)C(=O)N([C@H](C)CO)C[C@@H](C)[C@@H](CN(C)S(=O)(=O)c1cccs1)O2`, the relative growth was 0.998 (inactive).
The result for `COCC(=O)Nc1ccc2c(c1)C(=O)N(C)C[C@@H](OC)[C@H](C)CN(Cc1ccccc1C(=O)O)[C@H](C)CO2` reads 1.02 (inactive); that for `C[C@@H]1CN([C@H](C)CO)C(=O)Cc2cc(NC(=O)Cn3cnnn3)ccc2O[C@H]1CN(C)Cc1ccncc1`, 0.971 (inactive); that for `CON=C(C(=O)N[C@@H]1C(=O)N2C(C(=O)OCOC(=O)C(C)(C)C)=C(C=Cc3scnc3C)CS[C@H]12)c1csc(N)n1`, 0.0386 (active).
